The source of these data is PubChem BioAssay (NCI).

“And” between values parts separate entries of the source, which are not always exact repeats. Identical values can stand only once. Compounds without any hit were thinned out: in the full panel of roughly 79,000, 15% have a hit. A number with no mark means an inactive call. The source made the active and inactive calls. No stated cut-off is given here; in the data, active means growth inhibition above about 70%; inactive means the rest.

Assay [1] is described as follows: NCI Yeast Anticancer Drug Screen. Data for the rad50 strain (AID 155).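 Further: 0% = growth of vehicle-only cultures of the same strain.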 The settings on record: S. cerevisiae rad50 strain growth inhibition, active compounds read high. Summed up:
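Cells are treated with compound, grown, and their growth is then scored against vehicle-only cultures of the same repair-deficient yeast strain.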

Assay [2] is described as follows: NCI Yeast Anticancer Drug Screen. Data for the mec2-1 strain (AID 157). The settings on record: S. cerevisiae mec2-1 strain, active compounds read high. Summed up: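 Using mec2-1 yeast: add compound, measure growth, express inhibition versus vehicle-treated cultures.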
Assay [3] is described as follows: NCI Yeast Anticancer Drug Screen. Data for the sgs1 mgt1 strain (AID 161).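 Further: 0% = growth of cultures given vehicle only.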 The settings on record: S. cerevisiae sgs1 mgt1 strain, active compounds read high. Summed up: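 This yeast growth screen uses a strain with defined DNA-repair lesions; compound-treated growth is compared with vehicle-treated growth.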
The nature of assay [4]: NCI Yeast Anticancer Drug Screen. Data for the cln2 rad14 strain (AID 165).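 Further: 0% = growth equal to vehicle treated cultures.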 The settings on record: S. cerevisiae cln2 rad14 strain, active compounds read high. Summed up:
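Yeast strain cln2 rad14, bearing defects in cell cycle control and DNA repair, serves as the test system; values reflect growth inhibition compared with vehicle.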

The nature of assay [5]: NCI Yeast Anticancer Drug Screen. Data for the bub3 strain (AID 167). The settings on record: S. cerevisiae bub3 mutant strain, active compounds read high. Summed up:
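Part of a panel of yeast mutants defective in DNA damage repair or cell cycle regulation. Each strain is grown with compound, and inhibition is calculated relative to solvent-treated cultures.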

The nature of assay [6]: NCI Yeast Anticancer Drug Screen. Data for the mlh1 rad18 strain (AID 175). The settings on record: S. cerevisiae mlh1 rad18 strain growth inhibition, active compounds read high. Summed up: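 Steps: expose repair-defective yeast to compound; measure growth; express inhibition against vehicle-treated controls.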
Setting [7] is: at 5.0 µM (retest, dose inferred, filed as 0.5).
[8] abbreviates: at 50.0 µM (retest, dose inferred, filed as 5.0).

For `Nc1nc(=O)n(C2OC(CO)C(O)C2O)cc1[N+](=O)[O-]` (centres undefined), the growth inhibition was -10% in assay [1] (setting [7]); -9% in assay [1] (setting [8]); -5.75% in assay [1] (at 50.0 µM); -6% in assay [2] (setting [7]); -15% in assay [2] (setting [8]); 18.9% in assay [2] (at 50.0 µM). The growth inhibition in assay [3] (setting [7]) is -2%; in assay [3] (setting [8]), -5%; in assay [3] (at 50.0 µM) it was 4.45%; in assay [4] (setting [7]), -40%; in assay [4] (setting [8]) it was -13%; in assay [4] (at 50.0 µM) it was -10.2%. Moreover, the growth inhibition is -7% in assay [5] (setting [7]); 1% in assay [5] (setting [8]); -12.7% in assay [5] (at 50.0 µM); 1% in assay [6] (setting [7]); -5% in assay [6] (setting [8]); 17.9% in assay [6] (at 50.0 µM).

In the case of `CCC=Nc1c(O)cc(-c2ccccc2)n(C)c1=O`, the growth inhibition is 36% in assay [1] (setting [7]); 71% (active) in assay [1] (setting [8]); 73.2% (active) in assay [1] (at 50.0 µM); 35% in assay [2] (setting [7]); 75% (active) in assay [2] (setting [8]); 11.9% in assay [2] (at 50.0 µM). The growth inhibition in assay [3] (setting [7]) was 40%; in assay [3] (setting [8]), 92% (active); in assay [3] (at 50.0 µM) it was 70.8% (active); in assay [4] (setting [7]), 35%; in assay [4] (setting [8]), 45%; in assay [4] (at 50.0 µM), 16.3%. Also, the growth inhibition is 35% in assay [5] (setting [7]); 93% (active) in assay [5] (setting [8]); 70% (active) in assay [5] (at 50.0 µM); 47% in assay [6] (setting [7]); 94% (active) in assay [6] (setting [8]); 60.5% in assay [6] (at 50.0 µM).

Turning to `Cc1cc(SCc2ccccc2)cc(C)[o+]1`, the growth inhibition in assay [1] (setting [7]) was -1%; in assay [1] (setting [8]) it was 92% (active); in assay [1] (at 50.0 µM), 17.4%; in assay [2] (setting [7]), 18%; in assay [2] (setting [8]), 99% (active); in assay [2] (at 50.0 µM) it was 44.4%. Moreover, the growth inhibition in assay [3] (setting [7]) was -20%; in assay [3] (setting [8]), 88% (active); in assay [3] (at 50.0 µM), 60.1%; in assay [4] (setting [7]), -1%; in assay [4] (setting [8]), 93% (active); in assay [4] (at 50.0 µM), 55.8%. Also, the growth inhibition is -2% in assay [5] (setting [7]); 96% (active) in assay [5] (setting [8]); 61.5% in assay [5] (at 50.0 µM); -6% in assay [6] (setting [7]); 96% (active) in assay [6] (setting [8]); 63.7% in assay [6] (at 50.0 µM).

On to `O=C(NC1CCN(Cc2ccccc2)CC1)c1cccc(I)c1`, for which the growth inhibition in assay [1] (setting [7]) is 49%; in assay [1] (setting [8]), 68%; in assay [1] (at 50.0 µM), 51.7%; in assay [2] (setting [7]), 39%; in assay [2] (setting [8]), 64%; in assay [2] (at 50.0 µM), 58%. In addition, the growth inhibition is 57% in assay [3] (setting [7]); 73% (active) in assay [3] (setting [8]); 81% (active) in assay [3] (at 50.0 µM); 62% in assay [5] (setting [7]); 65% in assay [5] (setting [8]); 70% (active) in assay [5] (at 50.0 µM). For the same compound, the growth inhibition in assay [6] (setting [7]) was 73% (active); in assay [6] (setting [8]), 59%; in assay [6] (at 50.0 µM) it was 67.5%.

For the compound `CCCNCCCC(C)Nc1cc(OC)cc2c(C)ccnc12` (centres undefined), the growth inhibition in assay [1] (setting [7]) is 17%; in assay [1] (setting [8]) it was 73% (active); in assay [1] (at 50.0 µM), 66.4%; in assay [2] (setting [7]), 8%; in assay [2] (setting [8]), 48%; in assay [2] (at 50.0 µM), 55.2%. In addition, the growth inhibition in assay [3] (setting [7]) was 20%; in assay [3] (setting [8]), 78% (active); in assay [3] (at 50.0 µM) it was 41.9%; in assay [4] (setting [7]), 2%; in assay [4] (setting [8]), 46%; in assay [4] (at 50.0 µM), 27.1%. The growth inhibition in assay [6] (setting [7]) is 11%; in assay [6] (setting [8]) it was 86% (active); in assay [6] (at 50.0 µM) it was 59.2%.

Consider `Cc1nc(N)sc1N=Nc1ccc(Cl)cc1`, for which the growth inhibition is -16% in assay [1] (setting [7]); 55% in assay [1] (setting [8]); 78% (active) in assay [1] (at 50.0 µM); 7% in assay [2] (setting [7]); 62% in assay [2] (setting [8]); 50% in assay [2] (at 50.0 µM). The growth inhibition in assay [3] (setting [7]) is -5%; in assay [3] (setting [8]), 62%; in assay [3] (at 50.0 µM), 57.2%; in assay [4] (setting [7]), 5%; in assay [4] (setting [8]), 24%; in assay [4] (at 50.0 µM), 66.7%. In addition, the growth inhibition is 10% in assay [5] (setting [7]); 52% in assay [5] (setting [8]); 81.8% (active) in assay [5] (at 50.0 µM); 21% in assay [6] (setting [7]); 77% (active) in assay [6] (setting [8]); 84.5% (active) in assay [6] (at 50.0 µM).

Consider `O=[N+]([O-])c1cc(C(F)(F)F)cc([N+](=O)[O-])c1CCl`, for which the growth inhibition was 100% (active) in assay [1] (setting [7]); 100% (active) in assay [1] (setting [8]); 99.7% (active) in assay [1] (at 50.0 µM); 100% (active) in assay [2] (setting [7]); 100% (active) in assay [2] (setting [8]); 99.8% (active) in assay [2] (at 50.0 µM). In addition, the growth inhibition is 100% (active) in assay [3] (setting [7]); 100% (active) in assay [3] (setting [8]); 99.6% (active) in assay [3] (at 50.0 µM); 100% (active) in assay [4] (setting [7]); 100% (active) in assay [4] (setting [8]); 99.4% (active) in assay [4] (at 50.0 µM). The growth inhibition in assay [5] (setting [7]) was 100% (active); in assay [5] (setting [8]) it was 100% (active); in assay [5] (at 50.0 µM) it was 99.4% (active); in assay [6] (setting [7]), 100% (active); in assay [6] (setting [8]), 100% (active); in assay [6] (at 50.0 µM) it was 99.7% (active).

Consider `O=C(/C=C/c1ccccc1)CCN1CCN(CCC(=O)/C=C/c2ccccc2)CC1`, for which the growth inhibition in assay [1] (setting [7]) was 36%; in assay [1] (setting [8]) it was 100% (active); in assay [1] (at 50.0 µM) it was 99.2% (active); in assay [2] (setting [7]) it was 56%; in assay [2] (setting [8]) it was 100% (active); in assay [2] (at 50.0 µM), 99.5% (active). Further, the growth inhibition is 40% in assay [3] (setting [7]); 57% in assay [3] (setting [8]); 99.4% (active) in assay [3] (at 50.0 µM); 88% (active) in assay [4] (setting [7]); 100% (active) in assay [4] (setting [8]); 99.4% (active) in assay [4] (at 50.0 µM). Besides, the growth inhibition is 36% in assay [5] (setting [7]); 99% (active) in assay [5] (setting [8]); 99.4% (active) in assay [5] (at 50.0 µM); 78% (active) in assay [6] (setting [7]); 100% (active) in assay [6] (setting [8]); 99.5% (active) in assay [6] (at 50.0 µM).

`Nc1ccc(O)c(=O)cc1`: the growth inhibition in assay [2] (setting [7]) is -40%; in assay [2] (setting [8]) it was 11%; in assay [2] (at 50.0 µM), 45.1%; in assay [3] (setting [7]), 0%; in assay [3] (setting [8]), 18%; in assay [3] (at 50.0 µM) it was 62.2%. Moreover, the growth inhibition was -2% in assay [4] (setting [7]); 0% in assay [4] (setting [8]); 25.1% in assay [4] (at 50.0 µM); -8% in assay [5] (setting [7]); 4% in assay [5] (setting [8]); 76.6% (active) in assay [5] (at 50.0 µM). In addition, the figures for the growth inhibition in assay [6] (setting [7]), in assay [6] (setting [8]) and in assay [6] (at 50.0 µM) were -2%, 15% and 59.9%, respectively.

Consider `OCC(O)C(O)C(O)C(O)C(SCc1ccccc1)SCc1ccccc1` (centres undefined), for which the growth inhibition in assay [1] (at 50.0 µM) was 9.5% and -3.9% and -5.4%; in assay [2] (at 50.0 µM) it was -1.5% and -0.6% and 8.55%; in assay [3] (at 50.0 µM) it was 6.25% and -7.1% and 8.7%; in assay [4] (at 50.0 µM), -9.4% and -3.35% and -11.2%; in assay [5] (at 50.0 µM) it was -3.7% and -7.25% and 2.05%; in assay [6] (at 50.0 µM), 10.1% and 3.6% and 10.6%.
